Sampled rows, rich in hits. Any-hit rate of the full collection: about 11%.
BAZ2B inh = blocks human BAZ2B; AlphaScreen BAZ2B-H3K14Ac peptide displacement; Potency, µM (top dose mostly 114 µM), most hits filed as inhibitors; hit rate 4.4% among 360,000; also: nearly all actives have a fitted effect of over 60% in size
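BAZ2B (50 nM) with biotin-H3(5-23)K14Ac peptide (50 nM) in PBS pH 7.4, 0.01% Tween-20, preformed 30 min, then compound 30 min at room temperature; top concentration 110uM. AlphaScreen streptavidin donor/nickel chelate acceptor beads (10 ug/mL final), 20 min dark, signal read.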
G9a block = blocks human histone lysine methyltransferase G9a | hit rate 8.8% among 350,000 | Potency, µM (series often up to 102 µM), usual class: inhibitors | G9a H3K9 monomethylation, AlphaScreen, 2 h; also: nearly all actives have a fitted effect of over 75% in size
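G9a (20 nM) was preincubated 15 min with compound, then reacted 2 h at room temperature with 500 nM biotin-H3K9 peptide and 20 µM SAM. Monomethyl-H3K9 detected by AlphaScreen using anti-H3K9me1 antibody.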
L3MBTL1 inh = L3MBTL1 (human) inhibition | AlphaScreen L3MBTL1–H3K9me1 peptide binding | Potency, µM (titrated, usually from 57.1 µM), most hits filed as inhibitors | hit rate 0.66% among 230,000; also: nearly all actives have a fitted effect of over 60% in size
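AlphaScreen proximity signal between nickel-chelate acceptor and streptavidin donor beads (final 10 ug/mL) reports binding of 50 nM L3MBTL1 to 75 nM biotin-H3 K9me1 peptide; complex incubated with compounds 30 min at room temperature; cefsulodin titration as control.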
HP1b chromo inh = HP1-beta chromodomain-methylated histone interaction inhibition. P83916. AlphaScreen HP1-beta / biotin-H3K9me3 peptide binding. Potency, µM (titrated, usually from 114 µM), most hits filed as inhibitors. hit rate 0.56% among 390,000. AID 540317; also: nearly all actives have a fitted effect of over 70% in size
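AlphaScreen: HP1-beta (50 nM) preformed 30 min with biotin-H3(1-18)K9me3 peptide (50 nM) in PBS pH 7.4, 0.01% Tween-20. Compound added for 30 min at RT, then streptavidin donor/nickel chelate acceptor beads (10 ug/mL) for 30 min.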
JMJD2A Tudor = JMJD2A Tudor domain (human) inhibition | O75164 | AlphaScreen JMJD2A-Tudor / H3K4me3 peptide binding | Potency, µM (top dose mostly 114 µM), most hits filed as inhibitors | hit rate 4.4% among 390,000; also: nearly all actives have a fitted effect of over 50% in size
Numbers stand for hits; . = inactive; ? = inconclusive; / = no result given; [ ] = remark or other dose. Calls follow the shape of the dose curve; as a rule, active = well fitted inhibition curve with a large enough effect; inconclusive = small, poorly fitted or top-dose-only effect; inactive = no such curve, though single readings can be large or run the other way.

SMILES | BAZ2B inh | G9a block | L3MBTL1 inh | HP1b chromo inh | JMJD2A Tudor
CCCOc1ccc(C(=O)Nc2ccc(-c3cc4ccccc4oc3=O)c(C)c2)cc1 | . | . | / | . | .
CCN1CCN(c2nc3c(c(=O)n(C)c(=O)n3C)n2Cc2cccc3ccccc23)CC1 | . | 40µM | . | . | .
O=C1Nc2ccccc2N=C(c2ccccc2)C1N1CCOCC1 (stereo unspecified) | . | 39.8µM | . | . | .
Cn1c(=O)c2cc3c(nc2n(C)c1=O)CC(c1ccccc1)CC3=O (stereo unspecified) | . | . | . | . | 56µM
CC[n+]1c(/C=C2\Sc3ccccc3N2C)ccc2cccc(C)c21 | 45µM | 25µM | . | ? | .
Cc1ccc2oc(=O)c(/C=C(\O)C(C)(C)C)nc2c1 | ? | ? | . | . | .
CCOc1ccc(NC(=O)Cn2c(=O)n(Cc3ccccc3)c(=O)c3sc4ccccc4c32)cc1 | . | . | / | . | .
Cc1ccc(NC(=O)Cn2nc(-c3ccco3)ccc2=O)cc1Cl | . | 11µM | / | . | .
CC(=O)N1CCN(C(=O)c2ccc(NS(=O)(=O)c3ccc4[nH]c(=O)[nH]c4c3)cc2)CC1 | . | . | . | . | .
COc1ccc(Nc2nnc(SCC(=O)NC3CC3)s2)cc1 | . | .[12.7 µM] | . | . | .
Cc1nnnn1/C(=C\c1ccccc1)C(=O)OCC(=O)Nc1ccc(Cl)cc1F | . | 50µM | . | . | .
Cc1c(O)ccc(NS(=O)(=O)c2ccccc2)c1C | . | . | . | . | .[11.4 µM]
COc1ccc(C(=O)N(Cc2ccccc2)Cc2ccccc2)cc1COc1ccc(NC(C)=O)cc1 | / | / | / | / | .
CCN(CC)c1ccc(N=Cc2cc(Br)ccc2O)cc1 | . | 14.1µM | / | . | 39.8µM
CCC(C)Sc1oc(-c2ccco2)nc1S(=O)(=O)c1ccc(C)cc1 (stereo unspecified) | . | . | / | . | .
COC(=O)c1ccccc1NC(=S)N1CCN(c2ccc(OC)cc2)CC1 | / | ? | / | . | 56µM
O=C(NCCc1ccccc1)/C(=C\c1ccc([N+](=O)[O-])cc1)NC(=O)c1ccco1 | . | 40µM | / | . | .
COc1ccc2c3c(c(=O)oc2c1)C1O[C@](c2ccsc2)(Cc2cc(C#N)ccc21)O3 | 12.6µM | ? | / | / | /
N#Cc1cc(-c2ccccc2)nn1-c1ccccc1 | ? | ? | . | 25µM | 8.9µM
COc1ccccc1-n1cc(-c2ccccc2)[nH]c1=S | ? | 10µM | / | . | ?
COc1cccc(C2C=C(Nc3ccccc3)C(=O)N2c2ccccc2)c1 (stereo unspecified) | . | 45µM | . | . | .
O=C(N/N=C/C(Cl)=C/c1ccc([N+](=O)[O-])cc1)C(=O)Nc1ccccc1C(=O)O | ? | 35µM | ? | . | ?
CCC(=O)Nc1ccccc1-c1nc2ccccc2n(CC(=O)c2ccc(C)c(C)c2)c1=O | . | . | / | . | .
COc1cccc(/C=N/NC(=O)CCn2nnc3ccccc32)c1 | . | . | . | . | .
CN(CCc1cn[nH]c1)C(=O)CC1C(=O)NCCN1Cc1ccccc1C(F)(F)F (stereo unspecified) | . | 45µM | . | . | .
SMILES | BAZ2B inh | G9a block | L3MBTL1 inh | HP1b chromo inh | JMJD2A Tudor
CC(C)N1CCc2c(sc(NC(=O)c3ccc(S(=O)(=O)N4CCCCC4C)cc3)c2C(N)=O)C1 (stereo unspecified) | 50µM | . | / | . | .
CC(=O)N1CCc2cc(Br)cc(S(=O)(=O)N3CCN(c4ccccn4)CC3)c21 | . | . | . | ? | 79µM
CN(C)CCCN(C(=O)CCc1ccccc1)c1nc2ccc(Br)cc2s1 | / | 79µM | / | . | .
CC(C)C[C@H](NC(=O)[C@@H]1Cc2ccccc2CN1)C(=O)Nc1ccc(C(C)C)cc1 | ? | 28.2µM | / | . | .
OC[C@@H](O)[C@H](O)C(/C=N/Nc1ccccc1)=N\Nc1ccccc1 | ? | ? | / | ? | 79.4µM
O=C(Nc1nc2ccccc2n1CCOc1ccccc1)c1ccco1 | ? | . | . | . | .
Cc1nnnn1/C(=C\c1ccccc1)C(=O)OCC(=O)Nc1cccc(S(=O)(=O)N(C)C)c1 | . | .[0.501 µM] | . | . | .
Oc1cccc(/C=N/N(Cc2ccccc2)c2ccccc2)c1 | ? | . | . | . | ?
O=C(Nc1ccc(Cl)cc1)C1CCN(c2nc3ccccc3n3cccc23)CC1 | ? | . | / | . | .
COc1ccc(-c2[nH]ncc2/C=N\NS(=O)(=O)c2ccccc2)cc1OC | . | 50µM | / | . | .
O=C(O)c1cccc(S(=O)(=O)Nc2cccc3ccccc23)c1 | . | 40µM | / | . | .
Cc1ccc(Sc2ncccc2O)cc1 | / | / | / | . | .

High-throughput results as filed in PubChem.
